Measurements published in the supplement of paper PMC8728848.
The sample as a whole holds a higher share of the strongest signals than the screen did.

How the values were obtained:
Assay in all cases: glycan array binding signal (z-score within array); higher = stronger binding
Details in all cases: glycan notation: IUPAC condensed, linker removed
Fuc(a1-2)Gal(b1-3)GalNAc = target: Fuc(a1-2)Gal(b1-3)GalNAc
Outline: (§1)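 The binding signal is a Z-score computed within each array and averaged over linkers. Arrays of the same protein sequence at different concentrations or buffers were also averaged together. Data originate from 3228 arrays in the Consortium for Functional Glycomics database, kept only where the protein sequence was available.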

[1] = target: Fuc(a1-2)Gal(b1-3)GalNAc(b1-4)[Neu5Ac(a2-3)]Gal(b1-4)Glc
Outline: as §1

Fuc(a1-2)Gal(b1-4)Glc = target: Fuc(a1-2)Gal(b1-4)Glc
Outline: as §1

[2] = target: Fuc(a1-2)Gal(b1-4)[Fuc(a1-3)]GlcNAc(b1-3)Gal(b1-4)[Fuc(a1-3)]GlcNAc(b1-3)Gal(b1-4)[Fuc(a1-3)]GlcNAc
Outline: as §1

[3] = target: Fuc(a1-2)Gal6S(b1-3)GlcNAc6S
Outline: as §1

[4] = target: Fuc(a1-2)[Gal(a1-3)]Gal(b1-3)GlcNAc
Outline: as §1

[5] = target: Fuc(a1-2)[Gal(a1-3)]Gal(b1-3)GlcNAc(b1-2)Man(a1-3)[Fuc(a1-2)[Gal(a1-3)]Gal(b1-3)GlcNAc(b1-2)Man(a1-6)]Man(b1-4)GlcNAc(b1-4)[Fuc(a1-6)]GlcNAc
Outline: as §1

[6] = target: Fuc(a1-2)[Gal(a1-3)]Gal(b1-4)GlcNAc(b1-2)Man(a1-3)[Fuc(a1-2)[Gal(a1-3)]Gal(b1-4)GlcNAc(b1-2)Man(a1-6)]Man(b1-4)GlcNAc(b1-4)GlcNAc
Outline: as §1

[7] = target: Fuc(a1-2)[GalNAc(a1-3)]Gal(b1-3)GlcNAc(b1-2)Man(a1-3)[Fuc(a1-2)[GalNAc(a1-3)]Gal(b1-3)GlcNAc(b1-2)Man(a1-6)]Man(b1-4)GlcNAc(b1-4)[Fuc(a1-6)]GlcNAc
Outline: as §1

[8] = target: Fuc(a1-2)[GalNAc(a1-3)]Gal(b1-3)GlcNAc(b1-6)GalNAc
Outline: as §1

[9] = target: Gal(a1-3)[Gal(a1-4)]Gal(b1-4)GlcNAc
Outline: as §1

[10] = target: Gal(a1-4)Gal(b1-3)GlcNAc(b1-2)Man(a1-3)[Gal(a1-4)Gal(b1-3)GlcNAc(b1-2)Man(a1-6)]Man(b1-4)GlcNAc(b1-4)GlcNAc
Outline: as §1

Gal(b1-3)Gal(b1-4)GlcNAc = target: Gal(b1-3)Gal(b1-4)GlcNAc
Outline: as §1

[11] = target: Gal(b1-3)GlcNAc(b1-2)Man(a1-3)[Gal(b1-3)GlcNAc(b1-2)Man(a1-6)]Man(b1-4)GlcNAc(b1-4)GlcNAc
Outline: as §1

[12] = target: Gal(b1-3)GlcNAc(b1-3)Gal(b1-4)[Fuc(a1-3)]GlcNAc
Outline: as §1

[13] = target: Gal(b1-3)GlcNAc(b1-6)[Gal(b1-3)]GalNAc
Outline: as §1

[14] = target: Gal(b1-4)GlcNAc(b1-2)Man(a1-3)[Gal(b1-4)GlcNAc(b1-2)Man(a1-6)]Man(b1-4)GlcNAc(b1-4)[Fuc(a1-6)]GlcNAc
Outline: as §1

[15] = target: Gal(b1-4)GlcNAc(b1-2)Man(a1-3)[Gal(b1-4)GlcNAc(b1-2)Man(a1-6)][Gal(b1-4)GlcNAc(b1-4)]Man(b1-4)GlcNAc(b1-4)[Fuc(a1-6)]GlcNAc
Outline: as §1

[16] = target: Gal(b1-4)GlcNAc(b1-2)Man(a1-3)[Gal(b1-4)GlcNAc(b1-2)Man(a1-6)][GlcNAc(b1-4)]Man(b1-4)GlcNAc(b1-4)[Fuc(a1-6)]GlcNAc
Outline: as §1

[17] = target: Gal(b1-4)GlcNAc(b1-3)Gal(b1-4)GlcNAc(b1-2)Man(a1-3)[Gal(b1-4)GlcNAc(b1-3)Gal(b1-4)GlcNAc(b1-2)Man(a1-6)]Man(b1-4)GlcNAc(b1-4)[Fuc(a1-6)]GlcNAc
Outline: as §1

[18] = target: Gal(b1-4)GlcNAc(b1-3)Gal(b1-4)GlcNAc(b1-3)Gal(b1-4)GlcNAc(b1-2)Man(a1-3)[Gal(b1-4)GlcNAc(b1-3)Gal(b1-4)GlcNAc(b1-3)Gal(b1-4)GlcNAc(b1-2)Man(a1-6)]Man(b1-4)GlcNAc(b1-4)GlcNAc
Outline: as §1

[19] = target: Gal(b1-4)GlcNAc(b1-3)Gal(b1-4)GlcNAc(b1-3)Gal(b1-4)GlcNAc(b1-2)[Gal(b1-4)GlcNAc(b1-3)Gal(b1-4)GlcNAc(b1-3)Gal(b1-4)GlcNAc(b1-6)]Man(a1-6)[Gal(b1-4)GlcNAc(b1-3)Gal(b1-4)GlcNAc(b1-3)Gal(b1-4)GlcNAc(b1-2)Man(a1-3)]Man(b1-4)GlcNAc(b1-4)[Fuc(a1-6)]GlcNAc
Outline: as §1

[20] = target: Gal(b1-4)GlcNAc(b1-3)Gal(b1-4)GlcNAc(b1-3)Gal(b1-4)GlcNAc(b1-3)Gal(b1-4)GlcNAc(b1-2)Man(a1-3)[Gal(b1-4)GlcNAc(b1-3)Gal(b1-4)GlcNAc(b1-3)Gal(b1-4)GlcNAc(b1-3)Gal(b1-4)GlcNAc(b1-2)Man(a1-6)]Man(b1-4)GlcNAc(b1-4)GlcNAc
Outline: as §1

[21] = target: Gal(b1-4)GlcNAc(b1-3)Gal(b1-4)GlcNAc(b1-3)Gal(b1-4)GlcNAc(b1-3)Gal(b1-4)GlcNAc(b1-3)Gal(b1-4)GlcNAc(b1-2)Man(a1-3)[Gal(b1-4)GlcNAc(b1-3)Gal(b1-4)GlcNAc(b1-3)Gal(b1-4)GlcNAc(b1-3)Gal(b1-4)GlcNAc(b1-3)Gal(b1-4)GlcNAc(b1-2)Man(a1-6)]Man(b1-4)GlcNAc(b1-4)GlcNAc
Outline: as §1

[22] = target: Gal3S(b1-4)[Fuc(a1-3)]GlcNAc6S
Outline: as §1

Gal3S6S(b1-4)GlcNAc = target: Gal3S6S(b1-4)GlcNAc
Outline: as §1

[23] = target: Glc(a1-6)Glc(a1-6)Glc(a1-6)Glc
Outline: as §1

GlcA(b1-6)Gal = target: GlcA(b1-6)Gal
Outline: as §1

[24] = target: GlcNAc(a1-4)Gal(b1-4)GalNAc
Outline: as §1

[25] = target: GlcNAc(a1-4)Gal(b1-4)GlcNAc
Outline: as §1

B1: PX14343G-pdi-535-24-535 (Parabacteroides distasonis) (protein)
chain: LDTVPKDQLAPSTTWQTEADAKGFIVGCYKDLLDGNTLLYLDCGSDIGYNNFPWEGFRPWGDGSLSSSNPGQILYDYKSIRKANTFLENVDKVTFSSDAVKANYVAQAKAIRAYKYFLMNWWYGGVPIISSYSSADEAKVERNTEQEVRDYIAKDLDEALAGIAEAPEARGYIAKGAVLAIKMREALYYGDWQKAKDAAKAIIDLKQYELDPDYTNLFKVSGVDSKEIILADQNIETLDGLGTIGQMYNNVDQGWSSIVPTQNLVDMYEMSDGLTKEESKTYDAKHPFANRDPRMAMTILYPGRDWRGDVLNTLDEKLQDGTVNKNFPTYTDNASKSALTWAKYLDPMDQYGDVWSSGACPIVFRYAEVLLTYAEAANELSGPSDEIYGYLNQIRQRVGMGEVDKAKYGTKDKLRELIRRERTVELAGEGLRRADIVRWQEDGKMLAEKVMNGDLLRVTGTINYGESEPTKRAEITGTAVIETRQFSSRNRYLPIPQTSMDKNPNLKQNPGY
Q: With B1 as the binder, how does the “glycan array binding signal (z-score)” value (Fuc(a1-2)Gal(b1-3)GalNAc) read?
A: -1.05

Q: And the “glycan array binding signal (z-score)” value [1]?
A: -0.439

Q: And the “glycan array binding signal (z-score)” value (Fuc(a1-2)Gal(b1-4)Glc)?
A: -0.597

Q: And the “glycan array binding signal (z-score)” value [2]?
A: -0.34

Q: And the “glycan array binding signal (z-score)” value [3]?
A: 0.336

Q: What about the “glycan array binding signal (z-score)” value [4] of the same binder?
A: 0.064

Q: What about the “glycan array binding signal (z-score)” value [5] of the same binder?
A: -0.242

Q: And the “glycan array binding signal (z-score)” value [6]?
A: 2.43

Q: What about the “glycan array binding signal (z-score)” value [7] of the same binder?
A: -1.2

Q: What about the “glycan array binding signal (z-score)” value [8] of the same binder?
A: -0.366

Q: And the “glycan array binding signal (z-score)” value [9]?
A: 2.67

Q: What about the “glycan array binding signal (z-score)” value [10] of the same binder?
A: -0.566

Q: And the “glycan array binding signal (z-score)” value (Gal(b1-3)Gal(b1-4)GlcNAc)?
A: 0.673

Q: What about the “glycan array binding signal (z-score)” value [11] of the same binder?
A: 0.51

Q: And the “glycan array binding signal (z-score)” value [12]?
A: -0.53

Q: And the “glycan array binding signal (z-score)” value [13]?
A: 0.402

Q: What about the “glycan array binding signal (z-score)” value [14] of the same binder?
A: -0.363

Q: And the “glycan array binding signal (z-score)” value [15]?
A: -0.426

Q: And the “glycan array binding signal (z-score)” value [16]?
A: -0.515

Q: And the “glycan array binding signal (z-score)” value [17]?
A: 2.06

Q: What about the “glycan array binding signal (z-score)” value [18] of the same binder?
A: 1.65

Q: And the “glycan array binding signal (z-score)” value [19]?
A: 3.07

Q: What about the “glycan array binding signal (z-score)” value [20] of the same binder?
A: 0.004

Q: And the “glycan array binding signal (z-score)” value [21]?
A: 2.76

Q: And the “glycan array binding signal (z-score)” value [22]?
A: 2.01

Q: What about the “glycan array binding signal (z-score)” value (Gal3S6S(b1-4)GlcNAc) of the same binder?
A: 0.193

Q: What about the “glycan array binding signal (z-score)” value [23] of the same binder?
A: 0.739

Q: What about the “glycan array binding signal (z-score)” value (GlcA(b1-6)Gal) of the same binder?
A: -0.046

Q: And the “glycan array binding signal (z-score)” value [24]?
A: -1.02

Q: And the “glycan array binding signal (z-score)” value [25]?
A: 2.04
